# From the supplement of paper PMC7866885, “A novel bicyclic 2,4-diaminopyrimidine inhibitor of Streptococcus suis dihydrofolate reductase” (PeerJ, 2021)
# ± gives the standard deviation.
# Tested on: Streptococcus suis P1/7
# Assay: percent growth relative to DMSO control; higher = less growth inhibition
# Conditions: 10 µM; incubation time 18 h
# Experimental: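 CLSI broth microdilution: 5x10^4 CFU of Streptococcus suis (strain P1/7 or HE06) incubated with 10 µM Pathogen Box compound in cation-adjusted Mueller Hinton broth, 37 °C, 5% CO2, 18 h. Growth read as OD600 and expressed as percent of the DMSO-treated control (100%); mean ± SD of three independent experiments.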
row,SMILES,percent growth [%]
1,Cc1cc(C(=O)Nc2ccc(-c3ccccc3)cc2)no1,118 ± 42
2,COc1ccc(-c2cnc3ccc(N4CCCC4)nn23)cc1OC,77.7 ± 7.5
3,COc1ccc(-c2onc(C(F)(F)F)c2-c2ccc(Cl)cc2)c(O)c1,19.4 ± 34
4,O=C(Nc1cccc(Cl)c1)c1cnc(N2CCN(c3ccncc3)CC2)c(Cl)c1,20.4 ± 12
5,CCCCCCCCCCCCCCCCOP(=O)([O-])OCC[N+](C)(C)C,112 ± 40
6,CCC(=O)Nc1ccccc1C(=O)Nc1ccccn1,103 ± 41
7,COC(=O)Nc1nc2cc(C(=O)c3ccccc3)ccc2[nH]1,74.9 ± 28
8,CCCn1c(NC(=O)c2ccc3ccccc3n2)nc2ccccc21,0.618 ± 1.5
9,CCC(NC(=O)c1ccccc1NC(=O)c1ccc(C)cc1)C(=O)OC (stereo not given),78.1 ± 18
10,Cc1ccc(NC(=O)CC2COc3ccccc3O2)cc1Cl (stereo not given),95.7 ± 33
11,O=C(Nc1cccc(-c2ccc(NCCCN3CCCC3)nc2)c1)c1ccccc1,72.5 ± 24
12,CC(=O)N1CCN(c2ccc(Oc3ccc(Cl)cc3O)cc2)CC1,95.7 ± 30
13,CN1CCC(NCc2cccc(-c3ccc(S(=O)(=O)NCc4ccccc4)cc3)c2)CC1,70.3 ± 11
14,CC(C)(C)OC(=O)N1CCN(c2cc(-c3ccc(Oc4ccccc4)cc3)n[nH]2)CC1,28.7 ± 42
15,O=C(NCc1ccco1)N1CCN(Cc2ccc(Cl)s2)CC1,91.1 ± 21
16,CCOc1ccc2cc(-c3nn(CC4CCN(C)CC4)c4ncnc(N)c34)ccc2c1,99.3 ± 11
17,O=C(NCCc1c[nH]c2ccccc12)c1cc2ccccc2oc1=O,74.1 ± 8.7
18,Cc1cc(C)cc(COc2ccc3c(C)c(CCC(=O)O)c(=O)oc3c2C)c1,35.3 ± 14
19,CC(C)NCC(=O)Nc1cccc(C(=O)Nc2cccc(C(F)(F)F)c2)c1,125 ± 65
20,Cc1cccc(-c2nc(Nc3ccncn3)c3sccc3n2)n1,0.888 ± 0.29

row,SMILES,percent growth [%]
1,CC(C)(C)OC(=O)N1CCN(c2nccc(-c3ccc(-c4ccc(Cl)cc4)s3)n2)CC1,129 ± 42
2,CC1COC2(CCN(c3nc(=O)c4cc(C(F)(F)F)cc([N+](=O)[O-])c4s3)CC2)O1 (stereo not given),81.2 ± 24
3,COc1cccc2c(C)nc(N=C(N)N)nc12,66.8 ± 52
4,OCc1ccc(-c2cncc(Nc3cccc(Cl)c3)c2)cc1,69.8 ± 33
5,CC(=O)Nc1ccc(NC(=O)c2cc(-c3cc(Cl)ccc3O)[nH]n2)cc1,104 ± 13
6,CS(=O)(=O)N1CCC(CCn2nc(Cc3cccc4ccccc34)c3c(N)ncnc32)CC1,100 ± 38
7,COc1cccc(-n2nnnc2S(C)(=O)=O)c1,67.1 ± 23
8,Cc1ccc(S(=O)(=O)N2CCN(C(=O)c3cc(-c4ccccc4)[nH]n3)CC2)cc1,83.1 ± 19
9,Cc1cccnc1NC(=O)c1cccc(OCc2c(C)noc2C)c1,96.3 ± 39
10,c1ccc(C[C@@H]2CN(c3nccc(Oc4ccc(-n5ccnc5)cc4)n3)CCN2)cc1,90.5 ± 21
11,CN1CCCN(C(c2ccccc2)c2ccc(Cl)cc2)CC1 (stereo not given),85.4 ± 14
12,O=C(OCc1ccccc1)N1CCC(c2cc(-c3ccncc3)c(-c3ccc(F)cc3)[nH]2)CC1,92 ± 13
13,COc1cc(OC)cc(C(=O)NCC2Cc3cc(Cl)cc(-c4ccncc4)c3O2)c1 (stereo not given),65.4 ± 25
14,CC(=O)NC[C@H]1CN(c2ccc(N3CCSCC3)c(F)c2)C(=O)O1,2.2 ± 3.8
15,CO[C@@H](C(=O)N1Cc2[nH]nc(NC(=O)c3ccc(N4CCN(C)CC4)cc3)c2C1)c1ccccc1,86.3 ± 15
16,O=C(Nc1nc(-c2ccccn2)cs1)C1CC1c1ccccc1F (stereo not given),2.29 ± 3.7
17,C[C@]1(O)C[C@@H](c2nc(-c3ccc4ccc(-c5ccccc5)nc4c3)c3c(N)nccn32)C1,97 ± 18
18,COc1cc(NC(C)CCCN)c2ncccc2c1 (stereo not given),127 ± 60
19,CCC(Sc1nc2ccccc2o1)C(=O)Nc1nccs1 (stereo not given),9.43 ± 16
20,CCc1nc2ccc(Cl)cn2c1C(=O)NCc1ccc(N2CCC(c3ccc(OC(F)(F)F)cc3)CC2)cc1,111 ± 65
